BoNT-F LC inh: BoNT/F light chain protease inhibitors, primary screen, biochemical, flow cytometry, MLPCN library; inhibition, % at 10 µM; Multiplex microsphere protease cleavage assay; 360,000 tested, 0.22% active; Botulinum neurotoxin type F light chain protease (Clostridium botulinum); in the data active = inhibition above about 35%, passing the limit was not always enough; also: plate controls were buffer without enzyme for full effect and enzyme alone for no effect
Anthrax LF prot: Bacillus anthracis LF protease inhibitors, primary screen, biochemical, multiplex microsphere, MLPCN library | Lethal factor (Bacillus anthracis), P15917 | multiplex microsphere protease cleavage assay | inhibition, % at 10 µM | 360,000 tested, 0.12% active | AID 588501, 2011; also: plate controls were buffer without enzyme for full effect and enzyme alone for no effect
Target sequence (P15917 whole entry, looked up): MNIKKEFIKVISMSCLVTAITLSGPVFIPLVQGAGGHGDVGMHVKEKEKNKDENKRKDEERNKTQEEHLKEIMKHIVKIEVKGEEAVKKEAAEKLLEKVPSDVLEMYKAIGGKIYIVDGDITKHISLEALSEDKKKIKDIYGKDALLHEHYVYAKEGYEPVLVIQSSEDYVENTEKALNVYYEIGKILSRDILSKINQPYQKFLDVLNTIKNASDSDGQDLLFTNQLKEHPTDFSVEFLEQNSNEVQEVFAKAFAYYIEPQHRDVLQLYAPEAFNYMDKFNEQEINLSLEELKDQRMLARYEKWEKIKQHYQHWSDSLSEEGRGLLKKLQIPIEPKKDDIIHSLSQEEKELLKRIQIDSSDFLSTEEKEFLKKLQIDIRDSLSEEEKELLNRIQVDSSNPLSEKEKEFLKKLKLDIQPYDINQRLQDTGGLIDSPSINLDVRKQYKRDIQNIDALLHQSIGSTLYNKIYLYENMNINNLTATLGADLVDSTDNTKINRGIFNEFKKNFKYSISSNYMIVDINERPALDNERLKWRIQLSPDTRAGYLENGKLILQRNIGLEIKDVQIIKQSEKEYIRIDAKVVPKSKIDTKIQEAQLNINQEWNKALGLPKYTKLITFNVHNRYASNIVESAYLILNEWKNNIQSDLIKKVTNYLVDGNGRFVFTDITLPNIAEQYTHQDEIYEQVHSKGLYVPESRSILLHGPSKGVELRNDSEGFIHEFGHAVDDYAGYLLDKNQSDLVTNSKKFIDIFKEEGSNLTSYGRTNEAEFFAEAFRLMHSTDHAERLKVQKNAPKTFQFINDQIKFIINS
BoNT A protease: BoNT/A light chain protease inhibitors, primary screen, biochemical, flow cytometry, MLPCN library; Botulinum neurotoxin type A light chain protease (Clostridium botulinum A str. ATCC 3502); multiplex microsphere protease substrate cleavage; inhibition, % at 10 µM; 360,000 tested, 0.17% active; also: plate controls were buffer without enzyme for full effect and enzyme alone for no effect
MazF activator: activators of E. coli MazEF toxin-antitoxin RNase, primary screen, biochemical, fluorescence, uHTS; Endoribonuclease toxin MazF (Escherichia coli (strain K12)), P0AE70; FAM/BHQ RNA-DNA oligo cleavage fluorescence, 5 h; activation, % at 20 µM; 350,000 tested, 0.32% active; in the data active = activation above about 50%
Bead autofluor: counter-screen for toxin protease inhibitors: compound fluorescence; compound autofluorescence counterscreen, microsphere flow cytometry; active compounds read high; fluorescence intensity (no concentration beside the values); 360,000 tested, 3.1% active; in the data active = fluorescence intensity above about 16000
PriA SSB inh: inhibitors of Klebsiella pneumoniae PriA binding to SSB C-terminal tail, primary screen, biochemical, AlphaScreen; 430,000 tested, 0.6% active; AID 1272365, 2023; inhibition, % at 33 µM; AlphaScreen SSBct-PriA binding, biotinylated peptide; PriA–SSB C-terminal tail interaction (Klebsiella pneumoniae); in the data active = inhibition mostly above about 37%, no sharp cut-off; inactive = mostly below about 20%;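 also: plate controls were negative control peptide for no effect and reference peptide for full effect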
BoNT-A LC CP2: BoNT/A light chain protease inhibitors, confirmation, biochemical, flow cytometry, cherry pick 2; shares compounds with BoNT A protease; multiplex microsphere protease cleavage assay; inhibition, % at 10 µM; 150 tested, 10% active; in the data active = inhibition above about 24%
LF protease CP2: Bacillus anthracis LF protease inhibitors, confirmation, biochemical, multiplex microsphere | shares compounds with BoNT A protease | multiplex microsphere protease cleavage assay | inhibition, % at 10 µM | 150 tested, 7% active | AID 602327, 2012; in the data active = inhibition above about 25%
BoNT-F LC CP2: BoNT/F light chain protease inhibitors, confirmation, biochemical, flow cytometry, cherry pick 2; shares compounds with BoNT A protease; multiplex microsphere protease cleavage assay; inhibition, % at 10 µM; 150 tested, 7% active; AID 602336, 2012; in the data active = inhibition above about 25%
The depositor's hits bear a star. Most compounds without a hit are left out; they make up all but 3.3% or so of the library. Rule as the data show it, unless noted: active = inhibition above about 30%; inconclusive = no clear call, values can overlap the other calls; inactive = below that.

How did CCSc1ccccc1C(=O)NCC(OC)c1ccco1 (centres undefined) do in these assays?
PriA SSB inh: -26.0

What do the screens show for `COc1ccccc1-c1cc2c(c3c1ccn3C)C1CCC2C1` (centres undefined)?
BoNT-F LC inh: -9.5; Anthrax LF prot: 29.9*; BoNT A protease: 12.3; Bead autofluor: 4225; BoNT-A LC CP2: 3.9; LF protease CP2: -0.4; BoNT-F LC CP2: -5.7

How did CCOc1ccc(NC(=O)CC2CCCCN2S(=O)(=O)c2ccc(F)cc2)cc1 (centres undefined) do in these assays?
PriA SSB inh: 23.0

How did Cc1cc2nc(-c3cccc(Br)c3)c(Cc3ccsc3)n2c(C)c1Br do in these assays?
BoNT-F LC inh: -8.4; Anthrax LF prot: -6.7; BoNT A protease: 0.8; Bead autofluor: 4588; BoNT-A LC CP2: 3.9; LF protease CP2: 1.1; BoNT-F LC CP2: 7.2

Results for Cn1ccc2c(-c3ccc(C(C)(C)C)cc3)cc3c(c21)C1CCC3C1 (centres undefined) ?
BoNT-F LC inh: -0.5; Anthrax LF prot: -5.4; BoNT A protease: -0.6; Bead autofluor: 5412; BoNT-A LC CP2: 1.6; LF protease CP2: -2.9; BoNT-F LC CP2: -3.9

How did COC(=O)C1=CN(CC2CCCO2)C=C(C(=O)OC)C1c1cccc(O)c1 (centres undefined) do in these assays?
BoNT-F LC inh: 1.5; Anthrax LF prot: 0.4; BoNT A protease: -0.4; MazF activator: 5.2; Bead autofluor: 3793; PriA SSB inh: -20.9

Results for Cn1ccc2c(-c3ccc(C(=O)O)cc3)cc3c(c21)C1CCC3C1 (centres undefined) ?
BoNT-F LC inh: 10.0; Anthrax LF prot: 8.3; BoNT A protease: 0.0; Bead autofluor: 6150; BoNT-A LC CP2: 2.6; LF protease CP2: 1.4; BoNT-F LC CP2: 8.1

What do the screens show for `Cc1ccc(C2=N/C(=C/N3CCOCC3)C(=O)O2)cc1`?
BoNT-F LC inh: -10.4; Anthrax LF prot: -1.7; BoNT A protease: -0.8; MazF activator: 4.8; Bead autofluor: 3675; PriA SSB inh: -1.6

What do the screens show for `COc1ccc2c(c1)CCC[C@@]2(O)CNS(=O)(=O)c1cnn(C)c1`?
PriA SSB inh: 2.0

How did COCC(C)NCc1cccc2ccccc12 (centres undefined) do in these assays?
BoNT-F LC inh: -1.9; Anthrax LF prot: 0.3; BoNT A protease: -0.6; MazF activator: -18.0; Bead autofluor: 3382; PriA SSB inh: -0.9

Results for O=C(O)CCN1CCN(S(=O)(=O)c2ccc(Cl)cc2)CC1 ?
PriA SSB inh: -9.0

What do the screens show for `COc1ccc(/C(N)=N/OC(=O)CN(C)S(=O)(=O)c2ccccc2)cc1`?
BoNT-F LC inh: 1.7; Anthrax LF prot: -12.8; BoNT A protease: 0.0; MazF activator: 3.2; Bead autofluor: 3282

How did Cc1cc(C)c(S(=O)(=O)NC2CCCC2)cc1C do in these assays?
PriA SSB inh: 0.0

How did CCOc1ccc(S(=O)(=O)N=C(Nc2ccc(C(C)=O)cc2)c2ccccc2)cc1 do in these assays?
PriA SSB inh: -3.1

What do the screens show for `Cc1[nH]c2ccc(CNS(=O)(=O)c3ccc(S(=O)(=O)N4CCOCC4)cc3)cc2c1C`?
BoNT-F LC inh: -1.1; Anthrax LF prot: 0.3; BoNT A protease: 0.2; MazF activator: -1.4; Bead autofluor: 6262; PriA SSB inh: -4.7; BoNT-A LC CP2: 2.1; LF protease CP2: -2.8; BoNT-F LC CP2: -2.4

What do the screens show for `COc1cc(C2c3c(n[nH]c3C)C(=O)N2c2ccc(Br)cc2)ccc1O` (centres undefined)?
BoNT-F LC inh: 7.4; Anthrax LF prot: 0.4; BoNT A protease: 0.0; MazF activator: 7.1; Bead autofluor: 3491; PriA SSB inh: 10.2

How did CCN(CC)c1ccc(-c2sc(Nc3ccccc3)n[n+]2-c2ccc(F)cc2)cc1 do in these assays?
BoNT-F LC inh: 1.0; Anthrax LF prot: 43.5*; BoNT A protease: 27.2; MazF activator: -11.3; Bead autofluor: 17190*; PriA SSB inh: 13.5; BoNT-A LC CP2: 6.8; LF protease CP2: 14.5; BoNT-F LC CP2: 2.9

Results for O=C(NCc1ccc(Cl)cc1)NCc1ccccc1-c1ccsc1 ?
PriA SSB inh: 0.0

How did COc1ccc(C(CNC(=O)c2cc(S(=O)(=O)N3CCCCC3)ccc2C)N2CCCC2)cc1 (centres undefined) do in these assays?
BoNT-F LC inh: 44.9*; Anthrax LF prot: 10.2; BoNT A protease: -4.4; MazF activator: -14.8; Bead autofluor: 19413*; PriA SSB inh: 6.0; BoNT-A LC CP2: -13.0; LF protease CP2: 2.8; BoNT-F LC CP2: 35.3*

How did O=C(CCC1CCCC1)N1CCN(S(=O)(=O)c2ccc(Br)cc2)CC1 do in these assays?
BoNT-F LC inh: 82.7*; Anthrax LF prot: 89.4*; BoNT A protease: 80.0*; MazF activator: 13.7; Bead autofluor: 6066; PriA SSB inh: 2.1; BoNT-A LC CP2: 2.5; LF protease CP2: 0.1; BoNT-F LC CP2: 6.1

Results for CC(C)N(Cc1ccccc1)C(=S)NC(=O)C1(C)CC1(Cl)Cl (centres undefined) ?
BoNT-F LC inh: -8.0; Anthrax LF prot: -1.4; BoNT A protease: -1.6; MazF activator: -2.2; Bead autofluor: 4295; PriA SSB inh: -6.8

Results for Cc1cc2nc(-c3ccc(F)cc3)c(Cc3cccc(Cl)c3)n2c(C)c1Br ?
BoNT-F LC inh: -5.5; Anthrax LF prot: -1.0; BoNT A protease: 1.6; Bead autofluor: 4535; BoNT-A LC CP2: 2.8; LF protease CP2: 0.0; BoNT-F LC CP2: 5.7

What do the screens show for `O=C(CCS(=O)(=O)Cc1ccccc1)Nc1nnc(-c2ccccc2Cl)o1`?
PriA SSB inh: -6.0

Source: PubChem (several laboratories)
